We go through 58 compounds from PubChem BioAssay AID1053133 (Broad Institute, 2014).

Molecules are shown by their SMILES. “And” between values parts separate entries of the source, which are not always exact repeats. Identical values can stand only once. Out of some 89,000 compounds screened, about 10 (0.01%) were called active. Inconclusive results (about 10%) are left out. Cut-off read from the data, not from the text of the source: active = activity change below about -37% (passing the limit was not always enough); inconclusive = no clear call, values can overlap the other calls; tested in A549 cells. These entries were drawn from the full list.

The nature of this assay: Vaccinia orthopox stage-specific inhibition, primary screen, cell-based, single point (AID 1053133). Conditions: Vaccinia-infected cells, mCherry/Venus stage reporter fluorescence, stronger effect = lower value, concentration not given here; activity change (Venus): measured here: Venus reporter, other viral stage.
As to `C[C@@H]1CN([C@H](C)CO)C(=O)c2cc(-c3ccccc3)cnc2O[C@H]1CN(C)C(=O)NC1CCCC1`, the activity change (Venus) was -2.73% and the activity change (mCherry) was 1.1% (inactive).
For `CCC(=O)N1CCC2(CC1)CN(Cc1cc(F)ccc1F)[C@@H](CO)c1c2c2ccc(OC)cc2n1C`, in that order: -2.18% and 15.8% (inactive).
For `O=C(C[C@H]1CC[C@@H]2[C@H](COC[C@H](O)CN2C(=O)c2ccc3c(c2)OCO3)O1)NC1CCC1`, in that order: 9.5% and 3.32% (inactive).
`O=C(Nc1ccccc1F)N[C@H]1CC[C@@H](CCNS(=O)(=O)c2ccc(F)cc2)O[C@@H]1CO`: the activity change (Venus) was -12.7% and the activity change (mCherry) is -16.7% (inactive).
As for `O=C(C[C@H]1C=C[C@H](NC(=O)Nc2cc(F)ccc2F)[C@H](CO)O1)Nc1ccccc1`, the activity change (Venus) is -0.0195% and the activity change (mCherry) was -4.16% (inactive).
`COc1ccc2c3c(n(C)c2c1)[C@@H](CO)N(C(=O)c1ccc(F)cc1)CC31CN(C(=O)c2ccc(F)cc2)C1`: the activity change (Venus) is -9% and the activity change (mCherry) was -10.3% (inactive).
In the same order, the values of `COc1cccc(-c2ccc(CC[C@H]3O[C@H]4CC[C@@H](CO)O[C@H]4C[C@@H]3NS(C)(=O)=O)cc2)c1` are -32% and -32.8% (inactive).
In the case of `O=C(C[C@@H]1CC[C@H]2[C@@H](COC[C@H](O)CN2Cc2ccc(F)cc2)O1)N1CCc2ccccc2C1`, the activity change (Venus) was -6.62% and the activity change (mCherry) was -6.87% (inactive).
`CN(C)CC(=O)N1[C@H](CO)[C@@H](c2ccc(-c3cccc(C(=O)N(C)C)c3)cc2)[C@@H]1C#N`: the activity change (Venus) is -1.53% and the activity change (mCherry) was 8.67% (inactive).
For the compound `O=C(c1ccncc1)N1C[C@H]2[C@@H](c3ccccc31)[C@H](CO)N2C(=O)Nc1ccc(F)cc1`, the activity change (Venus) turned out to be 5.09% and the activity change (mCherry) is 11% (inactive).
In the case of `COCC(=O)Nc1ccc2c(c1)C(=O)N(C)[C@@H]1CC[C@H](CC(=O)NCC3CC3)O[C@H]1CO2`, the activity change (Venus) stood at 3.16% and the activity change (mCherry) was 15.4% (inactive).
For `O=C(c1ccncc1)N1C[C@H]2[C@@H](c3ccccc31)[C@H](CO)N2C(=O)c1ccccn1`, in that order: 2.97% and 10.6% (inactive).
Take `COc1ccc2c3c([nH]c2c1)[C@@H](CO)N(Cc1ccccc1F)CC31CN(C(=O)C2CC2)C1`: the activity change (Venus) stood at 19.6% and the activity change (mCherry) is 12.9% (inactive).
For the compound `CCCN(C)C[C@@H]1Oc2ncc(-c3cccc(C(=O)N(C)C)c3)cc2C(=O)N([C@H](C)CO)C[C@@H]1C`, the activity change (Venus) was 1.46% and the activity change (mCherry) is 23.1% (inactive).
For `C[C@@H]1CN([C@@H](C)CO)S(=O)(=O)c2ccc(-c3ccc(F)cc3)cc2O[C@@H]1CN(C)CC1CC1`, in that order: -14.3% and -33.2% (inactive).
In the case of `Cn1cnc(S(=O)(=O)N2C[C@@H]3N[C@H](C2)C3c2ccc(/C=C/c3ccccc3)cc2)c1` (stereo partly specified), the activity change (Venus) is 2.7% and -14.5%; the activity change (mCherry) was 7.98% (inactive) and -24.7% (inactive).
Turning to `C[C@H](CO)N1C[C@H](C)[C@@H](CN(C)C(=O)Cc2ccncc2)Oc2ncc(C3=CCCCC3)cc2C1=O`, the activity change (Venus) is -16% and the activity change (mCherry) was -18.8% (inactive).
For `CCC(=O)N1CC2(C1)[C@H](c1ccccc1)[C@@H](CO)N2C(=O)c1ccccc1`, the activity change (Venus) was -1.49% and the activity change (mCherry) is -4.89% (inactive).
In the case of `COc1ccc(-c2ccc3n(c2=O)C[C@@H]2[C@@H](CO)[C@H](C(=O)Nc4ccccc4)[C@H]3N2C)cc1`, the activity change (Venus) came to 4.65% and the activity change (mCherry) is -0.0885% (inactive).
For `CO[C@H]1CN(C)C(=O)c2ccc(NC(=O)c3ccno3)cc2OC[C@@H](C)N(S(C)(=O)=O)C[C@H]1C`, in that order: 16.7% and 24.5% (inactive).
In the same order, the values of `Cc1ccc(F)cc1S(=O)(=O)N[C@@H]1CCN(Cc2ccc(-c3ccccc3)cc2)C1` are -24.3% and -23.2% (inactive).
For `C[C@@H](NC(=O)C[C@H]1C[C@@H]2c3cc(NC(=O)Nc4ccccc4F)ccc3O[C@@H]2[C@H](CO)O1)c1ccccc1`, in that order: 0.165% and 4.14% (inactive).
`O=C(C[C@@H]1C[C@H]2c3cc(NC(=O)NC4CCCCC4)ccc3O[C@H]2[C@H](CO)O1)NCc1ccncc1`: the activity change (Venus) came out at 10.9% and the activity change (mCherry) was -4.22% (inactive).
Consider `COc1ccccc1NC(=O)N(C)C[C@H]1Oc2cc(Br)ccc2S(=O)(=O)N([C@H](C)CO)C[C@@H]1C`, for which the activity change (Venus) was -7.91% and 3.04%; the activity change (mCherry) was -12.3% (inactive) and -2.64% (inactive).
Turning to `O=C(C[C@@H]1CC[C@@H]2[C@H](COC[C@H](O)CN2C(=O)C2CC2)O1)NCc1ccncc1`, the activity change (Venus) is -2.42% and the activity change (mCherry) is 0.733% (inactive).
In the same order, the values of `COCC#Cc1ccc2c(c1)O[C@@H](CN(C)C(=O)Nc1ccccc1F)[C@H](C)CN([C@H](C)CO)S2(=O)=O` are 11.6% and 9.91% (inactive).
Take `CN1C(=O)c2cc(NC(=O)c3ccccc3)ccc2OC[C@H]2O[C@@H](CC(=O)O)CC[C@@H]21`: the activity change (Venus) was found to be 4.29% and the activity change (mCherry) was 9.5% (inactive).
On to `O=C(c1ccccn1)N1CC2(C1)[C@H](c1ccccc1)[C@H](CO)N2C(=O)C1CCCC1`, for which the activity change (Venus) was -9.04% and the activity change (mCherry) was -13.9% (inactive).
On to `Cc1noc(C)c1NC(=O)N[C@@H]1CC[C@H](CC(=O)Nc2ccccc2)O[C@H]1CO`, for which the activity change (Venus) amounted to 10.3% and the activity change (mCherry) was 4.56% (inactive).
In the same order, the values of `COc1ccc2c3c([nH]c2c1)[C@@H](CO)N(C(=O)c1cccc(F)c1)CC31CN(C(C)=O)C1` are -6.3% and 16.8% (inactive).
For the compound `CCC(=O)Nc1ccc2c(c1)OC[C@@H](C)N(Cc1ccccn1)C[C@H](C)[C@@H](OC)CN(C)C2=O`, the activity change (Venus) was found to be 5.46% and the activity change (mCherry) is 6.05% (inactive).
Regarding `C[C@@H]1CN([C@H](C)CO)S(=O)(=O)c2ccc(C#CCC3CCCC3)cc2O[C@H]1CN(C)Cc1ccc(C(=O)O)cc1`, the activity change (Venus) was -4.35% and the activity change (mCherry) is 11.2% (inactive).
In the same order, the values of `O=C(C[C@H]1CC[C@@H]2[C@H](COC[C@@H](O)CN2CC2CC2)O1)NCC1CC1` are 15.8% and 11.7% (inactive).
In the same order, the values of `C[C@H](CO)N1C[C@H](C)[C@@H](CN(C)C(=O)Nc2ccc3c(c2)OCO3)OCCCC[C@H](C)Oc2ccc(NS(=O)(=O)c3cn(C)cn3)cc2C1=O` are 3.74% and 11.2% (inactive).
For `CO[C@H]1CN(C)C(=O)c2ccc(NC(=O)c3cc(C)on3)cc2OC[C@@H](C)NC[C@@H]1C`, in that order: 4.97% and 2.62% (inactive).
For the compound `CCCc1cn(CC[C@H]2CC[C@@H](NS(=O)(=O)c3ccccc3Cl)[C@@H](CO)O2)nn1`, the activity change (Venus) worked out at 1.1% and the activity change (mCherry) is 5.97% (inactive).
As for `CCNC(=O)[C@H]1[C@H](CO)[C@H]2Cn3c(ccc(/C=C/c4ccccc4)c3=O)[C@@H]1N2C(=O)C1CCC1`, the activity change (Venus) stood at 12.9% and the activity change (mCherry) is 11.2% (inactive).
In the same order, the values of `O=C(C[C@H]1C=C[C@@H](NC(=O)C2CCOCC2)[C@@H](CO)O1)NCC1CCCCC1` are 1.03% and 8.68% (inactive).
On to `O=C(CC1CC1)Nc1ccc2c(c1)[C@@H]1C[C@@H](CC(=O)NC3CCCCC3)O[C@@H](CO)[C@@H]1O2`, for which the activity change (Venus) was -4.69% and the activity change (mCherry) is -3.33% (inactive).
For `O=C(Nc1cc(F)ccc1F)N[C@@H]1C=C[C@@H](CC(=O)N2CCc3ccccc3C2)O[C@@H]1CO`, the activity change (Venus) is -0.0639% and the activity change (mCherry) was -17.7% (inactive).
In the same order, the values of `C[C@H](CO)N1C[C@H](C)[C@@H](CN(C)C(=O)c2cnccn2)Oc2ncc(Br)cc2C1=O` are -0.956% and 2.65% (inactive).
In the same order, the values of `CCCNC(=O)N(C)C[C@H]1Oc2cc(C3=CCCCC3)ccc2S(=O)(=O)N([C@H](C)CO)C[C@H]1C` are -0.298% and -6.09% (inactive).
In the same order, the values of `Cc1ccccc1S(=O)(=O)N[C@H]1CC[C@H](CCn2cc(-c3ccc(F)cc3)nn2)O[C@H]1CO` are -25.8% and -28.8% (inactive).
As for `C[C@H]1CCCCO[C@H](CN(C)S(=O)(=O)c2cn(C)cn2)[C@@H](C)CN([C@@H](C)CO)C(=O)c2cc(NC(=O)C3CCCCC3)ccc2O1`, the activity change (Venus) worked out at 4.42% and the activity change (mCherry) is 9.05% (inactive).
On to `O=C(Nc1nccs1)[C@@H]1[C@@H](CO)[C@@H]2Cn3c(ccc(-c4cccnc4)c3=O)[C@@H]2N1CC1CC1`, for which the activity change (Venus) was 2.33% and the activity change (mCherry) is 16.6% (inactive).
For `COc1cccc(-c2cnc3c(c2)C(=O)N([C@H](C)CO)C[C@H](C)[C@@H](CN(C)Cc2ccc(C(=O)O)cc2)O3)c1`, in that order: 12.8% and 13.4% (inactive).
In the case of `COc1ccccc1-c1cnc2c(c1)C(=O)N([C@H](C)CO)C[C@H](C)[C@@H](CN(C)C(=O)CC1CC1)O2`, the activity change (Venus) is -0.21% and the activity change (mCherry) is 5.06% (inactive).
On to `O=C(C[C@H]1CC[C@H]2[C@@H](COC[C@@H](O)CN2Cc2ccccc2F)O1)NCc1ccccc1F`, for which the activity change (Venus) came out at 2.5% and the activity change (mCherry) was -8.36% (inactive).
On to `O=C(C[C@H]1CC[C@H]2[C@@H](COC[C@@H](O)CN2S(=O)(=O)c2ccc(Cl)cc2)O1)NCCN1CCCCC1`, for which the activity change (Venus) came out at 2.96% and the activity change (mCherry) is 7.02% (inactive).
In the same order, the values of `COCC#Cc1ccc(CC[C@H]2O[C@H]3CC[C@@H](CO)O[C@H]3C[C@H]2NC(=O)Nc2c(C)noc2C)cc1` are 12.1% and 18.6% (inactive).
With `CC(=O)N(C)C[C@@H]1Oc2ncc(C#Cc3ccccn3)cc2C(=O)N([C@@H](C)CO)C[C@@H]1C`, the activity change (Venus) came to 9.68% and the activity change (mCherry) is 7.16% (inactive).
As to `O=C(Cc1ccncc1)NCC[C@H]1CC[C@H](NC(=O)Nc2cccc(F)c2)[C@H](CO)O1`, the activity change (Venus) worked out at 5.2% and the activity change (mCherry) is 3.69% (inactive).
For `COc1ccc(NC(=O)Nc2ccc3c(c2)C(=O)N([C@@H](C)CO)C[C@@H](C)[C@@H](CN(C)C(=O)Nc2ccc(F)cc2)OCCCC[C@@H](C)O3)cc1`, in that order: -5.96% and 0.168% (inactive).
Take `Cn1cnc(CCNC(=O)[C@H]2[C@H](CO)[C@H]3Cn4c(cccc4=O)[C@H]3N2C(=O)Nc2ccccc2)c1`: the activity change (Venus) amounted to 5.32% and the activity change (mCherry) is 12% (inactive).
In the same order, the values of `COc1ccc(S(=O)(=O)Nc2ccc3c(c2)C(=O)N([C@@H](C)CO)C[C@H](C)[C@H](CN(C)Cc2ccc(C(=O)O)cc2)OCCCC[C@@H](C)O3)cc1` are 19.1% and 34.5% (inactive).
`O=C(C1CCCC1)N1[C@H](CO)[C@@H]2c3ccccc3N(S(=O)(=O)c3ccccc3)C[C@@H]21`: the activity change (Venus) was -0.835% and the activity change (mCherry) is 3.15% (inactive).
For `CCC(=O)N1CCC2(CC1)CN(Cc1ccc(Cl)cc1)[C@@H](CO)c1[nH]c3cc(OC)ccc3c12`, in that order: 3.95% and 2.91% (inactive).
Turning to `O=C(C[C@H]1CC[C@@H](NC(=O)c2ccc(F)cc2)[C@@H](CO)O1)NCc1ccncn1`, the activity change (Venus) came to 6.42% and the activity change (mCherry) was 11.2% (inactive).
